{"source": "PubChem BioAssay (NCATS)", "note": "Records with an inconclusive call do not appear. Entries that show only a call come without a potency. Activity calls are given as the source filed them. The call rests on the fitted dose curve; in most records, active means well fitted inhibition curve with a large enough effect; inconclusive means small, poorly fitted or top-dose-only effect; inactive means no such curve, though single readings can be large or run the other way. Potency means the concentration at half of the fitted maximal effect."}
{"system": "Zika virus NS2B-NS3 protease (linked construct)", "assay": "Primary screen NINDS Rhodamine qHTS for Zika virus inhibitors (AID 1347160); further: nearly all actives have a fitted effect of over 55% in size", "conditions": "purified NS2B-NS3 protease, Rhodamine110 substrate fluorescence; series mostly up to 33.1 µM", "from_the_text": "Avindra Nath, Ph.D., National Institute of Neurological Disorders and Stroke (NINDS), Bethesda, MD\nRadhakrishnan Padmanabhan, Ph.D., Georgetown University (GU), Washington D.C.\nZika Virus causes congenital defects, including microcephaly and is associated with Guillain-Barre syndrome, eningoencephalitis and myelitis in infected adult. […] Using a target-based approach, we hope to establish a screening paradigm to uncover novel, cell-active NS2B-NS3 protease (Zika Virus) specific inhibitors from NCATS' collection of small molecules using qHTS.\nFour assay panel was created to identify potential Zika Virus inhibitors. Namely, (1) GU unlinked NS2B-NS3 AMC tagged protease qHTS, (2) GU unlinked NS2B-NS3 Rhodamine tagged protease qHTS, (3) NINDS linked NS2B-NS3 AMC tagged protease qHTS, (4) NINDS linked NS2B-NS3 Rhodamine tagged protease qHTS. Active compounds were re-acquired and re-screened to confirm inhibition. Inhibitors were further screened against various confirmatory and counterscreens in dose response format.\nEarly Translation Branch (ETB)\nNational Center for Advancing Translational Sciences (NCATS), Rockville, MD\nNational Institute of Health (NIH), Bethesda, Maryland\nFor the linked assay, Nath lab (NINDS) provided the purified linked NS2B-NS3 protease which is consists of hydrophilic domain of NS2B linked to the NS3 protease domain by a flexible (-[…]-) linker. Control compound aprotinin is obtained from Thermo Scientific (#78432; Waltham, Massachusetts). Rhodamine110 substrate ([N-Cbz]-Nle-Lys-Arg-Arg-Rhod110-Arg-Arg-Lys-Nle-[N-Cbz]) was purchased from either Genscript or Bachem.\n1536-well Protease (Rhodamine110 Substrate) Assay:\nBriefly, 3 microL of enzyme (25 nM final concentration), in assay buffer (10 mM Tris-HCl pH 8.0 with 0.01% Tween 20) were dispensed into a 1,536-well solid-bottom black plate (Greiner Bio One, Monroe, NC). Twenty-three nL of compounds (final concentration range 7.28 nM to 114 microM) or control Aprotinin (final concentration range 3.47 nM to 114 microM) were transferred via Wako Pin-tool (Wako Automation, Richmond, VA). Samples were incubated (room temperature, protected from light) for 15 minutes followed by a 1 microL Rhodamine110 substrate addition (1.5 microM final concentration). Plates were then immediately read on a ViewLux High-throughput CCD imager (PerkinElmer, Waltham, MA) equipped with FITC fluorescence optics (480(20) nm excitation, 540(25) nm emission), then incubated (room temperature, protected from light) for 15 minutes (~15% conversion). The change in fluorescence intensity over the 15-minute reaction period was normalized against no-inhibitor and no-enzyme controls and the resulting percent inhibition data were fitted to a 4-parameter Hill equation. Aprotinin was used as intraplate control."}
{"smiles": "CC(C)=CCC[C@](C)(O[C@@H]1O[C@H](CO[C@@H]2O[C@@H](CO)[C@H](O)[C@H]2O[C@@H]2OC[C@@H](O)[C@H](O)[C@H]2O)[C@@H](O)[C@H](O)[C@H]1O)[C@H]1CC[C@]2(C)[C@@H]1[C@H](O)CC1[C@@]3(C)CC[C@H](O[C@@H]4O[C@H](CO)[C@@H](O)[C@H](O)[C@H]4O[C@@H]4O[C@H](CO)[C@@H](O)[C@H](O)[C@H]4O)C(C)(C)C3CC[C@]12C", "note": "(stereo not given in full)", "outcome": "inactive [at 10.7 µM]"}
{"smiles": "COC(=O)C1=CO[C@@H](O[C@@H]2O[C@H](CO)[C@@H](O)[C@H](O)[C@H]2O)[C@@H]2C(CO)=CC[C@H]12", "Potency": "inactive"}
{"smiles": "NC1Nc2ccccc2C1(N)CC1NC(=O)C(Cc2ccccc2)NC(=O)C(Cc2ccccc2)NC1=O", "note": "(stereo not given)", "Potency": "inactive"}
{"smiles": "C=C1CCC2(OC1)OC1CC3C4CC=C5CC(O)CC(O[C@@H]6OC[C@H](OC(=O)C(O)C(C)CC)[C@H](O)[C@H]6O[C@@H]6O[C@@H](C)[C@H](O)[C@@H](O)[C@H]6O)C5(C)C4CCC3(C)C1C2C", "note": "(stereo not given in full)", "Potency": "inactive"}
{"smiles": "Cc1ccccc1N1CCN(S(=O)(=O)C[C@]23CC[C@H](C[C@@H]2NC(=O)[C@@H](N)CCS(C)(=O)=O)C3(C)C)CC1", "Potency": "inactive"}
{"smiles": "CC1(C)CC[C@]2(C(=O)O[C@@H]3O[C@H](CO)[C@@H](O)[C@H](O)[C@H]3O)CC[C@]3(C)C(=CCC4[C@@]5(C)C[C@@H](O)[C@H](O)[C@@](C)(CO)C5[C@H](O)C[C@]43C)C2[C@@H]1O", "note": "(stereo not given in full)", "Potency": "inactive"}
{"smiles": "C[C@@H]1O[C@@H](O[C@H]2[C@H](OC(=O)[C@]34CCC(C)(C)C[C@H]3C3=CCC5[C@@]6(C)C[C@@H](O)[C@@H](O[C@@H]7O[C@H](CO)[C@@H](O)[C@H](O)[C@H]7O)[C@@](C)(CO)C6[C@H](O)C[C@@]5(C)[C@]3(C)CC4)OC[C@H](O)[C@@H]2O)[C@H](O)[C@H](O[C@@H]2OC[C@](O)(CO)[C@H]2O)[C@H]1O[C@@H]1OC[C@@H](O)[C@H](O[C@H]2O[C@H](C)[C@@H](O)[C@H](O)[C@@H]2O)[C@H]1O", "note": "(stereo not given in full)", "Potency": "inactive"}
{"smiles": "OC[C@@]1(O)CO[C@H](OC[C@H]2O[C@@H](OC(CCCCc3ccc(O)cc3)CCc3ccc(O)cc3)[C@H](O)[C@@H](O)[C@@H]2O)[C@@H]1O", "note": "(stereo not given in full)", "Potency": "inactive"}
{"smiles": "COc1ccc(C(=O)CC(=O)O)c2c1C=CC(C)(C)O2", "Potency": "inactive"}
{"smiles": "CC1=CCC[C@@H]2[C@@](C)(CCc3ccoc3)[C@H](C(=O)O)CC[C@@]12C", "Potency": "inactive"}
{"smiles": "COc1cc([C@H]2OC[C@](O)(Cc3ccc(O[C@@H]4O[C@H](CO)[C@@H](O)[C@H](O)[C@H]4O)c(OC)c3)[C@@H]2CO)ccc1O", "Potency": "inactive"}
{"smiles": "CC(=O)/C=C/C1(O)C(C)CC(O[C@@H]2O[C@H](CO)[C@@H](O)[C@H](O)[C@H]2O)CC1(C)C", "note": "(stereo not given in full)", "Potency": "inactive"}
{"smiles": "COc1cc(/C=C/C(=O)O[C@@H]2O[C@H](CO)[C@@H](O)[C@H](O)[C@H]2O)ccc1O", "Potency": "8.91 µM (active)"}
{"smiles": "COC(=O)C1=CO[C@@H](O[C@@H]2O[C@H](CO[C@@H]3O[C@H](CO)[C@@H](O)[C@H](O)[C@H]3O)[C@@H](O)[C@H](O)[C@H]2O)[C@@H]2C(CO)=CC[C@H]12", "Potency": "inactive"}
{"smiles": "C[C@@]1(C(=O)O)CCC[C@@]2(C)C3=CC[C@H]4C[C@@]3(CC[C@H]12)CC4(O)CO", "note": "(stereo not given in full)", "Potency": "inactive"}
{"smiles": "O=C(NCC(=O)N1CCCC1)Nc1ccc2ccccc2c1", "Potency": "inactive"}
{"smiles": "O=C(O)c1cc(C(F)(F)F)ccc1N1CC[C@H](OCc2ccccn2)C1", "Potency": "inactive"}
{"smiles": "COC(=O)C(CC1(OC(=O)C(C)C)c2ccccc2N2C(=O)C(C)(C)N(O)C21)n1cnc2ccccc2c1=O", "note": "(stereo not given)", "Potency": "inactive"}
{"smiles": "O=C(O)CC1(O)C(=O)Nc2ccccc21", "note": "(stereo not given)", "Potency": "inactive"}
{"smiles": "CCCCCOC(=O)Nc1nc(=O)n(C2O[C@H](C)[C@@H](O)[C@H]2O)cc1F", "note": "(stereo not given in full)", "Potency": "inactive"}
{"smiles": "COC(=O)C1=COC(OC2OC(CO)C(O)C(O)C2O)C2C(C)CC(=O)C12O", "note": "(stereo not given)", "Potency": "inactive"}
{"smiles": "C=CCc1ccc(O[C@@H]2O[C@H](CO)[C@@H](O)[C@H](O)[C@H]2O)c(O[C@@H]2O[C@H](CO)[C@@H](O)[C@H](O)[C@H]2O)c1", "Potency": "inactive"}
{"smiles": "CCC(C)C(N)C(=O)NCCN1CCOCC1", "note": "(stereo not given)", "Potency": "inactive"}
{"smiles": "OCC1OC(Oc2cc(O)cc(/C=C/c3ccc(OC4OC(CO)C(O)C(O)C4O)cc3O)c2)C(O)C(O)C1O", "note": "(stereo not given)", "Potency": "inactive"}
{"smiles": "C=C(COC(=O)CC(C)C)C1Cc2cc(C(C)=O)ccc2O1", "note": "(stereo not given)", "Potency": "inactive"}
{"smiles": "CC1=C2C(=O)C=C(CO)C2[C@H]2OC(=O)[C@H](C)[C@@H]2[C@@H](OC(=O)Cc2ccc(O)cc2)C1", "note": "(stereo not given in full)", "Potency": "inactive"}
{"smiles": "CC1(C)CC[C@]2(C(=O)O[C@@H]3O[C@H](CO[C@@H]4O[C@H](CO)[C@@H](O)[C@H](O)[C@H]4O)[C@@H](O)[C@H](O[C@@H]4O[C@H](CO)[C@@H](O)[C@H](O)[C@H]4O)[C@H]3O)CC[C@]3(C)C(=CCC4[C@@]5(C)CC[C@H](O[C@@H]6OC[C@@H](O)[C@H](O)[C@H]6O)[C@@](C)(C(=O)O)C5CC[C@]43C)[C@@H]2C1", "note": "(stereo not given in full)", "Potency": "inactive"}
{"smiles": "NC[C@H]1CCC[C@@H](CNC(=O)[C@@H](Cc2c[nH]c3ccccc23)NC(=O)N2CCC3(C=Cc4ccccc43)CC2)C1", "Potency": "inactive"}
{"smiles": "COc1cc([C@@H](O[C@@H]2O[C@H](CO)[C@@H](O)[C@H](O)[C@H]2O)[C@@H]2CO[C@H](c3ccc(O)c(OC)c3)[C@H]2CO)ccc1O", "Potency": "inactive"}
{"smiles": "CC1CCCCCCCc2cc(O)cc(O)c2C(=O)O1", "note": "(stereo not given)", "Potency": "15.8 µM (active)"}
{"smiles": "C=C(C(=O)O)C1CC(O)C2(C)CCCC(C)(O)C2C1", "note": "(stereo not given)", "Potency": "inactive"}
{"smiles": "COc1ccc(-n2c(SCC#N)nc3sc4c(c3c2=O)CCCC4)cc1", "Potency": "inactive"}
{"smiles": "Cc1ncc(Cl)cc1NCc1ccc(C(=O)NC(CC2CCCC2)C(=O)NC2CC2)s1", "note": "(stereo not given)", "Potency": "inactive"}
{"smiles": "C=C1CCC2C(C)(C(=O)O)CCCC2(C)C1CC/C(C)=C\\CO", "note": "(stereo not given)", "Potency": "inactive"}
{"smiles": "CC1(CO)CCCC2(C)C3COC(=O)C3=CC(O)C12", "note": "(stereo not given)", "Potency": "inactive"}
{"smiles": "Cc1c(O)cc2c(c1O)COC1(O)CCCOC21", "note": "(stereo not given)", "Potency": "inactive"}
{"smiles": "CC(O)C(O)/C=C/C=C/C(=O)O[C@@H]1C=C(C(=O)O)[C@](O)(CO)[C@@]2(C)CCCC(C)(C)[C@H]12", "note": "(stereo not given in full)", "Potency": "inactive"}
{"smiles": "C=C1C[C@H](O)[C@@H](O)[C@@]2(C)C1[C@@H](O)[C@H]1OC(=O)C3[C@@H](C)[C@@H](O)[C@H](O)C2[C@]31C", "note": "(stereo not given in full)", "Potency": "inactive"}
{"smiles": "CN(C)CCC[C@]1(c2ccc(F)cc2)OCc2cc(C#N)ccc21", "Potency": "inactive"}
{"smiles": "COc1ccc(-c2ccn(CC[C@](C)(C(=O)NO)S(C)(=O)=O)c(=O)c2)c(F)c1", "Potency": "inactive"}
